Laboratory results taken from ChEMBL document CHEMBL3988442, “University of Dundee, Small-Polar-MMV Screening Library” (2021).
In all, about 85,000 compounds went through this assay and about 440 (0.52%) showed an effect of 50% or more. The entries come from a sample that favours strong results as a whole.

Test: In vitro enzyme assay to detect hydrolysis of chlorophenol red-beta-D-[…] directly proportional to the number of Toxoplasma stably expressing beta-galactosidase
Format: functional, organism-based, Toxoplasma gondii
Set-up: scale not given: in the data most compounds retested in dose-response had high values

## CC(C)(C(=O)N1CCOCC1)c1ccccc1
50 µM
  Percent Effect: -4.463%

## Cc1[nH]c2ccccc2c1-c1ccnc(N[C@@H](CO)C(C)C)n1
10 µM
  Percent Effect: 48.14%

## Nc1nc(O)cc(N2CCC(c3cc(Cc4ccccc4)n[nH]3)CC2)n1
10 µM
  Percent Effect: 2.428%

## O=C(Cn1cc(Br)cn1)N1N=CCC1(O)C(F)(F)F (centres undefined)
50 µM
  Percent Effect: -25.92%

## CCN(CC)CCCNCC1CCOC(C)(C)C1 (centres undefined)
10 µM
  Percent Effect: 1.68%

## COc1ccc(-c2cc(NCCO)nc(N)n2)cc1C
50 µM
  Percent Effect: 29.21%

## COc1ccc(CN2CCCNCC2)cc1
50 µM
  Percent Effect: 13.71%

## CC(=O)c1c(C)nn(CC(=O)Nc2ccc(F)cc2)c1C
10 µM
  Percent Effect: 19.31%

## COc1ccc(C)cc1CNC(=O)C1=NN(c2ccccc2)C(=O)CN1
10 µM
  Percent Effect: 14.43%

## Cc1cccc(C2CCCN2)n1 (centres undefined)
50 µM
  Percent Effect: -3.572%

## COCC(N)c1ccccc1 (centres undefined)
50 µM
  Percent Effect: 3.787%

## CCCn1ncc(-c2ccnc(NC3CCCc4ccccc43)n2)c1C (centres undefined)
10 µM
  Percent Effect: 4.434%

## COCC1CN(Cc2ccc(C)s2)Cc2nnn(C)c21.O=C(O)C(F)(F)F (centres undefined)
10 µM
  Percent Effect: 3.713%

## CC(C)Nc1cc(-c2c[nH]nc2C2CCN(C(=O)C3CCC3)C2)ccn1 (centres undefined)
10 µM
  Percent Effect: 95.4%

## CCn1nc(C)c2nc(C(C)C)nc(NCCOC)c21
10 µM
  Percent Effect: 21.04%

## COc1ccc(S(=O)(=O)N2CCN(C)CC2)c(C)c1C
50 µM
  Percent Effect: 5.644%

## NC(=O)CN(CCCO)Cc1ccccc1
50 µM
  Percent Effect: -1.308%

## N#Cc1ccc(C(=O)N2CCCO2)nc1
50 µM
  Percent Effect: -1.519%

## NC(=O)Cn1cc(NC(=O)N2CCCC(O)C2)cn1 (centres undefined)
10 µM
  Percent Effect: -5.248%

## Clc1ccccc1C1(c2ccnc(C3CCCC3)n2)CCNCC1
10 µM
  Percent Effect: 92.51%

## CNCC(=O)Nc1cc(F)cc(F)c1
50 µM
  Percent Effect: 12.71%

## Cc1ccc(CN(CCCn2ccnc2)Cc2c[nH]cn2)s1.O=C(O)CC(O)(CC(=O)O)C(=O)O
10 µM
  Percent Effect: 27.23%

## C[C@@H]1CN(C2CCN(c3ccccc3F)CC2)CC[C@]1(C)O
10 µM
  Percent Effect: 72.85%

## CC(=O)C1CN(C(=O)OC(C)(C)C)CCO1 (centres undefined)
50 µM
  Percent Effect: -6.486%

## COc1ccc(C2CCCN2c2ccnc(C)c2Cl)c(OC)c1 (centres undefined)
10 µM
  Percent Effect: 50.91%

## COCC(C)(CCO)NCc1cccc(F)c1 (centres undefined)
50 µM
  Percent Effect: 2.377%

## Cn1cc(-c2cnc(N3CCCC3)nc2)cc1C(=O)O
10 µM
  Percent Effect: -6.676%

## Cc1noc(C)c1CN1CCCC(CS(C)(=O)=O)C1 (centres undefined)
50 µM
  Percent Effect: -9.047%

## Cc1nc(C2(O)CCCNCC2)sc1CCOc1ccc(Cl)cc1.Cl (centres undefined)
10 µM
  Percent Effect: 66.18%

## Cc1nn(C)cc1C(=O)N1CCOC2(CCCC2)C1
50 µM
  Percent Effect: 5.531%

## CNc1ncc(C(=O)N2CCCC(Cc3ccccc3OC)C2)s1 (centres undefined)
10 µM
  Percent Effect: 65.23%

## CC(O)CN(CCN)C(=O)OC(C)(C)C (centres undefined)
50 µM
  Percent Effect: -7.411%

## CN(C)S(=O)(=O)CCNC1CCCNC1 (centres undefined)
50 µM
  Percent Effect: 23.13%

## Cn1ncc2c(NCc3ccccc3CO)ncnc21
50 µM
  Percent Effect: 2.537%

## O=C(NCCN1CCOCC1)c1cc(-c2ccc(Cl)s2)[nH]n1
10 µM
  Percent Effect: 52.66%

## N[C@@H]1CCC[C@@H](Oc2ccc(F)cc2Oc2cccc(F)c2)[C@@H]1O
10 µM
  Percent Effect: 2.748%

## O=C(COc1ccc2c(c1)OCO2)NCc1ccco1
10 µM
  Percent Effect: -39.93%

## Cn1ncc(C(=O)N2CCN(S(C)(=O)=O)CC2)c1Cl
10 µM
  Percent Effect: 77.51%

## CCN(CC)C(=O)c1ccccc1N(C)S(C)(=O)=O
50 µM
  Percent Effect: -4.295%

## CC(C)(C)OC(=O)NCC1CC(C(N)=O)=NO1 (centres undefined)
50 µM
  Percent Effect: 54.53%

## CC(=O)Nc1ncc(S(=O)(=O)N2CCCC(C)C2)s1 (centres undefined)
10 µM
  Percent Effect: -8.14%

## CCN1CC2(CC1=O)CN(Cc1ccco1)CCN(C(=O)C(C)C)C2.O=C(O)C(F)(F)F (centres undefined)
10 µM
  Percent Effect: -13.42%

## CC(C)COC1CCN(S(=O)(=O)Cc2cccc(F)c2)CC1
10 µM
  Percent Effect: 8.24%

## O=C1c2ccc(F)cc2C(=O)N1Cc1ccccn1
50 µM
  Percent Effect: -3.473%

## CCN1CC2(CC1=O)CN(Cc1cnn(C)c1)CCN(C(=O)C(C)C)C2.O=C(O)C(F)(F)F (centres undefined)
10 µM
  Percent Effect: -2.705%

## CC(C)Nc1oc(-c2ccc(S(=O)(=O)N(C)C)o2)nc1C#N
10 µM
  Percent Effect: -12.9%

## CCn1c(NCc2ccccc2)nc2c(C)nn(C)c2c1=O
10 µM
  Percent Effect: 72.53%

## c1nc(CCNc2nc(C3CC3)nc3c2CCNCC3)c[nH]1
10 µM
  Percent Effect: 13.19%

## CN(C)CCNCCC(Cc1ccccc1)C1CCOC(C)(C)C1.O=C(O)C(=O)O (centres undefined)
10 µM
  Percent Effect: 9.919%

## CC(C)(C)c1cn2c(n1)C(CNCc1ccccn1)CCC2 (centres undefined)
10 µM
  Percent Effect: 84.2%

## N#CC[C@@H](N)c1ccccc1
50 µM
  Percent Effect: -6.546%

## COC(=O)c1cnc2[nH]nc(C)c2c1
50 µM
  Percent Effect: 55.45%

## CCN(CC)c1nc2nc[nH]c(=O)c2s1
50 µM
  Percent Effect: -4.057%

## Cc1ccc(Oc2cc(F)ccc2O[C@@H]2CCC[C@@H](N)[C@H]2O)cc1
10 µM
  Percent Effect: 82.52%

## CCc1nccn1CCNC1CCN(c2nc3ccc(Cl)cc3s2)CC1
10 µM
  Percent Effect: 59.54%

## Cc1csc(CNCc2c(C)nn(C)c2N2CCOCC2)n1
10 µM
  Percent Effect: -26.69%

## Cc1cc(NCCO)nc(N2CCCC2)c1C#N
10 µM
  Percent Effect: 1.046%

## c1csc(N2CCN(c3ncnc4sccc34)CC2)n1
10 µM
  Percent Effect: 15.87%

## Nc1ncc2c(n1)CN(C1CCCC1)C2=O
10 µM
  Percent Effect: 17.83%

## COCCNc1nc(-c2ccc(O)cc2O)cs1
50 µM
  Percent Effect: 0.3364%

## CC1CCCCN1C(=O)NCCNC(=O)c1ccn[nH]1 (centres undefined)
50 µM
  Percent Effect: -2.19%

## CNc1ncc2c(n1)CN(C1CC(C)(C)NC(C)(C)C1)C2=O
10 µM
  Percent Effect: -1.01%

## CCCc1nc(NCCOC)c2c(n1)c(C)nn2CC
10 µM
  Percent Effect: 57.71%

## Cc1nn(C)c2c(=O)n(Cc3ccc(C#N)cc3)nnc12
10 µM
  Percent Effect: 39.12%

## Cc1ccsc1CN(C)C(=O)C(CN)c1ccccc1 (centres undefined)
50 µM
  Percent Effect: -6.582%

## CCn1nc(C)c(NC(=O)c2cc(NC(=O)C3CC3)n(C)n2)c1C
10 µM
  Percent Effect: 0.1763%

## O=C(O)C(F)(F)F.O=S(=O)(C1CC1)N1CCOCC2(CCN(c3ccccn3)C2)C1 (centres undefined)
10 µM
  Percent Effect: -7.77%

## Nc1ncccc1C(=O)NCc1cccc(Cl)c1
10 µM
  Percent Effect: 10.41%

## Cc1cnc(C(NC(=O)NCc2nc(C3CC3)no2)C2CC2)s1 (centres undefined)
10 µM
  Percent Effect: 2.41%

## O=C(Nc1ccc(-n2nccn2)cc1)N1CCC(O)C1 (centres undefined)
50 µM
  Percent Effect: -2.451%

## O=C(NCCn1cnc(C2CCCC2)cc1=O)NCc1cccs1
10 µM
  Percent Effect: 56.76%

## CCn1ccnc1CN(C)CCC(=O)NC(C)C
50 µM
  Percent Effect: 14.34%

## COCCCNC(=O)Nc1cnn(C)c1
50 µM
  Percent Effect: 3.712%

## Cc1ccc(CN2CCCn3c(nc(Cn4ccnc4)cc3=O)C2)o1
10 µM
  Percent Effect: 95.97%
